According to PubChem BioAssay (NCI):
About 79,000 compounds went through this panel and 15% of them were active in at least one assay; those are over-represented in the sample as a whole. Activity calls are given as the source filed them. Rule as the data show it: active = growth inhibition above about 70%; inactive = the rest.

Test: NCI Yeast Anticancer Drug Screen. Data for the rad50EPP+ strain (AID 151);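 also: 0% = growth of vehicle-treated control cultures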
Conditions: S. cerevisiae rad50 mutant strain, active compounds read high
Description: Growth inhibition of yeast strains with defined genetic alterations is measured as a screen for potential anti-cancer activity. Selected strains with alterations in DNA damage repair or cell cycle control were exposed to compounds and growth inhibition was measured relative to vehicle treated controls. The strain used in this assay is rad50EPP+

SMILES | growth inhibition (at 1.2 µM) | growth inhibition (at 3.7 µM) | growth inhibition (at 11.0 µM) | growth inhibition (at 33.0 µM) | growth inhibition (at 100.0 µM)
COC(=O)CSSCc1ccc([N+](=O)[O-])cc1 | -2% (inactive) | 13% (inactive) | 70% (active) | 93% (active) | 98% (active)
CC1C(NNc2ccccc2)Oc2cc3c(cc2C1c1ccccc1O)OCO3 (stereo not given) | -1% (inactive) | 7% (inactive) | 71% (active) | 90% (active) | 91% (active)
COc1ccccc1/C=C1\Sc2scc(-c3cccc([N+](=O)[O-])c3)[n+]2C1=O | 11% (inactive) | 80% (active) | 95% (active) | 96% (active) | 88% (active)
COc1ccc2nc3c([N+](=O)[O-])ccc(NCCN(C)C)c3c(NCCN(C)C)c2c1 | 0% (inactive) | 3% (inactive) | 1% (inactive) | 5% (inactive) | 14% (inactive)
Cc1ccc2ccc(O)cc2c1 | -25% (inactive) | -49% (inactive) | -25% (inactive) | -12% (inactive) | 46% (inactive)
O=[N+]([O-])c1ccc2c(c1)C(N1CCN(CCO)CC1)Cc1ccc(F)cc1S2 (stereo not given) | -2% (inactive) | -1% (inactive) | -1% (inactive) | -1% (inactive) | 1% (inactive)
CC(=O)Nc1ccc(/C=C(\C#N)c2ccc(C)cc2)cc1 | -11% (inactive) | -20% (inactive) | -18% (inactive) | -8% (inactive) | -5% (inactive)
CSC1=NNC(SC)=NN1 | -4% (inactive) | -9% (inactive) | 0% (inactive) | 55% (inactive) | 98% (active)
